# Measured values taken from the supplement of paper PMC4166925.
# ± gives the standard deviation of the averaged measurements. Whole data set: some 33,000 sequences, median “E-score (dimensionless, -0.5 to 0.5)” near -0.049, cut for the highest 2% near 0.37. The sample holds the highest values, similar sequences and a random draw of the others, so the mix is not that of the screen.
# System: T1, PmTbr T-box DNA-binding domain (GST fusion)
# T1 sequence: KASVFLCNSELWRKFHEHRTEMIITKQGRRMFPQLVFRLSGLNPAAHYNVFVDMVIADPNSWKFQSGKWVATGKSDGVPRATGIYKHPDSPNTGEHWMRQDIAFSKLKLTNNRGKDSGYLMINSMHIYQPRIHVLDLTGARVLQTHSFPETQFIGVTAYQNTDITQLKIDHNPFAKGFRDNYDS
# Test: PBM E-score of 8-mer (E-score (dimensionless, -0.5 to 0.5)); Tbr is Tbrain of the sea star Patiria miniata (Pm) or the sea urchin Strongylocentrotus purpuratus (Sp); higher = stronger binding preference
# Conditions: the construct has about 5 more residues each side
# How it was run: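 Primer extension turned Universal Agilent oligonucleotide arrays double-stranded. They were incubated with 200 nM protein in PBS (pH 7.5); the protein was a GST-fused Tbr T-box DNA-binding domain expressed in BL21 E. coli at 20 °C and purified on glutathione. Every ungapped 8-mer was scored from the scanned, quantified probe intensities, and the Universal PBM Analysis Suite gave each an enrichment E-score averaged over duplicate arrays.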
row,Sequence,PBM E-score of 8-mer
1,CTAACACC,0.4751 ± 0.004
2,CGCGCGAG,0.27 ± 0.023
3,GGAGCTCA,-0.0734 ± 0.021
4,AAAGGTGA,0.398 ± 0.025
5,TCGTGACA,0.358 ± 0.017
6,AAAGGTCC,0.011 ± 0.046
7,GGAGACAC,0.142 ± 0.084
8,ATCACGCC,0.372 ± 0.017
9,GTGGGCCA,-0.191 ± 0.031
10,CGGTGTTC,-0.0289 ± 0.062
11,GTCGCCAC,0.326 ± 0.0074
12,GGTGACCA,0.0575 ± 0.069
13,CTGTTGAA,-0.0551 ± 0.1
14,CAACACTA,0.323 ± 0.04
15,CCGAAGTA,-0.302 ± 0.021
16,ATGTCGGA,-0.0551 ± 0.054
17,TGTGCTAA,0.346 ± 0.02
18,ATATGGCC,-0.235 ± 0.066
19,ATGTGAGA,0.429 ± 0.0081
20,AGGAGGTA,-0.0739 ± 0.034
21,GTAGTCTA,-0.207 ± 0.03
22,AACACCGT,0.329 ± 0.0059
23,AACCTTAG,-0.0923 ± 0.0088
24,AGCGTGTC,0.174 ± 0.034
25,GAGGGTGA,0.279 ± 0.005

row,Sequence,PBM E-score of 8-mer
1,CGGGCCCG,0.108 ± 0.013
2,CGCACATC,0.298 ± 0.055
3,ATTGGCAG,0.0761 ± 0.012
4,AATCGCGC,0.311 ± 0.024
5,ACGTGACG,0.346 ± 0.0083
6,ATGGTGAG,0.223 ± 0.0051
7,AGGCCCCC,-0.332 ± 0.014
8,GGTGAACA,0.00576 ± 0.0094
9,TAAGTGGA,-0.141 ± 0.0053
10,CAGCACAG,-0.0973 ± 0.029
11,AGGTGTAT,0.328 ± 0.0044
12,ACGATCTG,0.189 ± 0.015
13,GAGGCCTA,-0.176 ± 0.014
14,CGCGAAAA,0.359 ± 0.019
15,AAACTCTT,-0.11 ± 0.032
16,AAGGTGAA,0.185 ± 0.013
17,TAATGCGA,0.0983 ± 0.054
18,GTGTGAAC,0.4888 ± 0.0019
19,AACACCGA,0.234 ± 0.034
20,AAGCCAAT,-0.162 ± 0.051
21,CACCCCCC,0.165 ± 0.06
22,GTCTCTCA,0.0943 ± 0.0041
23,ATGTGTGA,0.4845 ± 0.00059
24,CGCCCTAC,-0.103 ± 0.061
25,CCGACACC,0.448 ± 0.018

row,Sequence,PBM E-score of 8-mer
1,AGGGGAGG,-0.223 ± 0.07
2,AAAGTGAC,0.392 ± 0.012
3,ACACTTGG,0.395 ± 0.0073
4,AGACAGAG,-0.139 ± 0.052
5,AAGTGTAC,0.0291 ± 0.019
6,AAGTGAGG,0.2407 ± 0.0011
7,ATGGTTAC,-0.265 ± 0.029
8,AGCTTCAT,-0.00536 ± 0.11
9,CACCTGGA,0.366 ± 0.025
10,CGATGTGA,0.228 ± 0.018
11,TGGGTGAA,-0.158 ± 0.043
12,AGTTCTGC,-0.332 ± 0.0036
13,CTCAAGAG,0.00045 ± 0.0019
14,CTTGTCAA,0.305 ± 0.034
15,AGGGTGTG,0.43 ± 0.027
16,AACCTGAC,0.111 ± 0.026
17,AGACACCA,0.2603 ± 0.00061
18,ACGGTGCT,0.164 ± 0.072
19,GAAGGTAC,-0.214 ± 0.046
20,ACCAGGTG,0.369 ± 0.028
21,CGTTATCC,-0.058 ± 0.009
22,ATCTTAAT,-0.171 ± 0.13
23,CACCTAGG,0.436 ± 0.01
24,AAGCGATG,-0.00845 ± 0.0036
25,GTCACAGA,0.0466 ± 0.051

row,Sequence,PBM E-score of 8-mer
1,CACACCAA,0.3718 ± 0.0018
2,AACCTTCC,-0.196 ± 0.038
3,GGTGATAA,0.413 ± 0.018
4,CCTGACAG,0.218 ± 0.036
5,GACCCTTA,-0.0822 ± 0.0071
6,ATAGGCAC,-0.0213 ± 0.017
7,ACACCACG,0.3698 ± 0.0022
8,GGTAAGTA,-0.0321 ± 0.051
9,AGTGTTAA,0.433 ± 0.017
10,CTGAGCAC,0.0183 ± 0.04
11,ATCACTAG,0.0709 ± 0.015
12,GAACGCTA,0.0135 ± 0.049
13,ACGAGGTG,0.4446 ± 0.0042
14,GTCAGTGA,0.122 ± 0.036
15,ACGCCTGC,0.24 ± 0.0036
16,CAAGGTGG,0.323 ± 0.03
17,GTCACACA,0.3901 ± 0.0019
18,AGCAACCT,-0.0154 ± 0.04
19,ATCACATC,0.195 ± 0.058
20,ACTGTTAT,0.0989 ± 0.046
21,CGGCGCGA,0.317 ± 0.034
22,CTCGCGCC,0.401 ± 0.013
23,TACACCGA,0.042 ± 0.083
24,GTACTTAA,-0.16 ± 0.011
25,CACACGTC,0.4359 ± 0.0027

row,Sequence,PBM E-score of 8-mer
1,GCACCTCA,0.35 ± 0.037
2,GACACTCC,0.336 ± 0.029
3,AGAGGGTG,0.383 ± 0.011
4,AAGTGTGA,0.48967 ± 0.00029
5,CGTGAACA,0.321 ± 0.021
6,AATACTTG,-0.0724 ± 0.093
7,CTCACGCA,0.306 ± 0.019
8,AAGACACC,0.3306 ± 0.0024
9,GTATGCCA,-0.0108 ± 0.032
10,TATTCACA,0.411 ± 0.029
11,AACACGTA,0.34 ± 0.024
12,CCTCACCA,0.141 ± 0.045
13,ATTAGCGG,0.121 ± 0.025
14,TCGACACA,0.319 ± 0.016
15,AAAACGGG,-0.146 ± 0.0023
16,CGTGCGAC,0.277 ± 0.018
17,GAGTGAAA,0.16 ± 0.1
18,CGGGTGCC,0.247 ± 0.024
19,ACGAACTG,0.0451 ± 0.03
20,AGTGACTA,0.115 ± 0.011
21,GCAGACAA,-0.0224 ± 0.054
22,CGACACCA,0.414 ± 0.01
23,CGGCGTTA,0.189 ± 0.00085
24,CCGTGAAA,0.222 ± 0.019
25,AGCACCGG,0.0404 ± 0.045

row,Sequence,PBM E-score of 8-mer
1,ATTGTCAG,0.134 ± 0.026
2,ATGTGCTC,-0.297 ± 0.012
3,AAAGTGTC,0.4215 ± 0.0027
4,AGTTCTTC,-0.293 ± 0.02
5,ACAGCGCG,0.258 ± 0.0087
6,AGGTGACC,0.172 ± 0.052
7,GGAGGTCA,0.0158 ± 0.0067
8,ACTCTCCG,-0.0258 ± 0.0077
9,GCCAACAC,0.354 ± 0.0042
10,CCACATTC,0.104 ± 0.038
11,GTAAGCTA,-0.266 ± 0.012
12,CGCGTGAC,0.342 ± 0.0057
13,AGCGTCAA,0.258 ± 0.0039
14,CTCAACAC,0.321 ± 0.029
15,GTGACAAC,0.4452 ± 0.0036
16,CTGGCACA,0.241 ± 0.0048
17,ACAGTAAC,0.186 ± 0.054
18,CGGCTGTC,0.0205 ± 0.07
19,AAGTGTAG,0.147 ± 0.012
20,CACACATA,0.365 ± 0.021
21,CACTTGGC,0.236 ± 0.038
22,AATGTGGC,0.163 ± 0.0047
23,TACACCCA,0.129 ± 0.046
24,CAAAGGTG,0.436 ± 0.018
25,CAGTGGTA,-0.0733 ± 0.022

row,Sequence,PBM E-score of 8-mer
1,AGCGACAC,0.317 ± 0.054
2,AGACCTCT,-0.301 ± 0.015
3,TGCAGGAA,-0.153 ± 0.036
4,ATTCGCAA,0.298 ± 0.027
5,ATAAGGTC,-0.146 ± 0.021
6,CAAGAGTG,0.154 ± 0.047
7,CACCTCAC,0.4504 ± 0.0025
8,GGTGGCAC,0.38829 ± 0.00023
9,ACAGGTGG,0.331 ± 0.022
10,AGTGTTTA,0.258 ± 0.043
11,ACACCTAA,0.463 ± 0.0018
12,CGAAATTC,0.0215 ± 0.011
13,TATGACAA,0.0436 ± 0.061
14,CGGGTCAC,0.113 ± 0.024
15,GAGAAAAC,0.0669 ± 0.12
16,TTAGTGAA,-0.048 ± 0.037
17,CTAGGTGC,0.403 ± 0.008
18,CGTGTCAC,0.3865 ± 0.0037
19,ACTCGCGA,0.38 ± 0.0065
20,AGCTGTGC,0.182 ± 0.0098
21,AACTGATG,0.0361 ± 0.047
22,CCCGACAC,0.388 ± 0.012
23,GTTTCACA,0.36 ± 0.027
24,AATAGGTG,0.428 ± 0.013
25,GGGCGTAA,0.118 ± 0.012
